Experimental findings from PubChem BioAssay (NCATS) are described below.

Records with an inconclusive call do not appear. Activity calls are given as the source filed them. Unless noted, calls come from the whole dose curve; as a rule, active = well fitted curve in the direction sought with a large enough effect; inconclusive = small, poorly fitted or top-dose-only effect, or another doubt; inactive = no such curve, though single readings can be large; an effect the other way counts as inactive or inconclusive. A value given as a limit tells only on which side of the number the result lay.

Assay [1] has as its target Lysosomal acid glucosylceramidase (Homo sapiens) (UniProt P04062). Kind of assay: Glucocerebrosidase-p2 (AID 348; in the data active = potency below about 10 µM; note: potency is the fitted concentration of half-maximal effect). The following applies: purified GBA, blue fluorogenic substrate, 40 min. In a few lines: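 Normal human glucocerebrosidase (0.2 nM) with blue fluorogenic substrate (80 uM final) in citrate/phosphate pH 5.9 with 10mM sodium taurocholate, 0.01% tween-20; 40 min RT, NaOH/glycine stop; fluorescence Ex 365/Em 440; AC50 from a titration from 0.6 nM upwards.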

Assay [2] is described as follows: AP1 Signaling Pathway (AID 357; active = well fitted curve in either direction with a large enough effect, not every such curve was filed as active;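 note: ME-180 reporter cells stimulated with EGF at its EC50 level; % is set by controls: 0 for no effect and ±100 for the full control effect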). The conditions noted are these: ME-180 AP-1-bla reporter, EGF-induced, beta-lactamase ratio, 5 h; at 7.69 µM (top of the series) unless noted. In a few lines: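 Titration-series screen for positive or negative modulators of EC50 EGF-induced signaling in ME-180 cells carrying an AP-1-driven beta-lactamase reporter. After 5 hours at 37 degrees Celsius, CCF4 460nm/530nm emission ratio gave %Activity; AC50 values derived.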

Assay [3] concerns the target Cytochrome P450 1A2 (Homo sapiens) (UniProt P05177). Nature of the assay: p450-cyp1a2 (AID 410; calls by dose curve; note: potency is the fitted concentration of half-maximal effect). In a few lines:
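O-Demethylation of luciferin 6' methyl ether by human CYP1A2 is monitored as luciferase luminescence. Substrate sits at Km (100uM); enzyme is 20nM. Values are scaled to 57 uM furafylline as maximal inhibition.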

Assay [4] can be described thus: NFAT Signaling Pathway (AID 444; active = well fitted curve in either direction with a large enough effect, not every such curve was filed as active;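 note: carbachol stimulus at about its EC50 of 1 µM final; % is set by controls: 0 for no effect and ±100 for the full control effect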). The following applies: Jurkat NFAT-bla M1, carbachol, beta-lactamase ratio, 5 h; at 7.69 µM (top of the series) unless noted. In a few lines: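 Jurkat cells with NFAT-driven β-lactamase reporter and co-expressed M1 receptor, stimulated with carbachol (final 1 uM, ~EC50), compound titration, 5 h at 37 °C. CCF4 loaded 1 h at RT; 460/530 nm ratio gave %activity and AC50.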

The nature of assay [5]: Stat Signaling Pathway (AID 446; active = well fitted curve in either direction with a large enough effect, not every such curve was filed as active;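 note: ME-180 cervical cancer cells given 40 pM IL-6 alongside compound; SIE-controlled beta-lactamase reporter measured as 460/530 nm FRET emission ratio; % is set by controls: 0 for no effect and ±100 for the full control effect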). The following applies: ME-180 (cervical carcinoma) SIE beta-lactamase reporter, IL-6 stimulated, 5 h; at 7.69 µM (top of the series) unless noted. In a few lines:
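Compound effects on IL-6-induced STAT reporter activity were measured in ME-180 cells. After overnight culture, cells were co-treated with 40 pM IL-6 for 5 hrs before beta-lactamase substrate loading at room temperature.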

Assay [6] deals with Glucocorticoid receptor (Homo sapiens) (UniProt P04150). Kind of assay: GR-GFP Redistribution (AID 450;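 active = compounds whose dose series gives a full or clear partial fitted curve of increased nuclear translocation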; note: potency is the fitted concentration of half-maximal effect). The conditions noted are these: U2OS GR-GFP nuclear translocation, laser cytometry, 2 h.
Assay [7] shares this target. Kind of assay: GR-EFC Redistribution (AID 451; calls by dose curve; note: potency is the fitted concentration of half-maximal effect). The following applies: CHO-K1 GR-EFC translocation, beta-gal luminescence, 2 h. In a few lines: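 CHO-K1 cells expressing nuclear EA and GR-ED fragments of b-gal; compounds titrated up to 46 uM final, 2 h at 37 C. GR nuclear translocation read as complemented b-gal luminescence after 1 h RT detection.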
Assay [8] concerns the target Mitogen-activated protein kinase 10 (Mus musculus) (UniProt Q61831). Kind of assay: JNK3 AlphaScreen Assay (AID 530; active = well fitted curve in either direction with a large enough effect, not every such curve was filed as active;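 note: kinase came from lysate of stimulated human HepG2 cells; signal reports phosphorylation of biotinylated GST-cJun 1-79 at Ser73 with 10 µM ATP; % is set by controls: 0 for no effect and ±100 for the full control effect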). In a few lines: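 Activity was read by AlphaScreen after JNK3-containing HepG2 lysate (cytokine pre-activated) phosphorylated biotinylated GST-cJun with 10 uM ATP at room temperature. Phospho-Ser73 cJun antibody with Protein-A acceptor beads provided detection.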
(Bead proximity is the source of the signal in Alpha formats.)

For assay [9], the target named is 3',5'-cyclic-AMP phosphodiesterase 4B (Homo sapiens) (UniProt Q07343). Nature of the assay: qHTS Assay for Inhibitors of PDE-IV (AID 607; active = well fitted activation curve with a large enough effect in the main read-out, with a control signal flat, not every such curve was filed as active; note: % of control where 0% means no effect). In a few lines:
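ACTOne HEK293 cells carry a modified cAMP-gated CNG channel and express endogenous PDE4; plated 1000 cells/well, compounds up to 22.9 uM final. Membrane-potential dye fluorescence (ex 535/em 590) was read; parental cells received 10 uM forskolin + 100 uM RO 20-1724.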
Background: qHTS replaces the single test concentration by a dilution series.

In assay [10] the target is Cytochrome P450 2C9 (Homo sapiens) (UniProt P11712). Kind of assay: qHTS Assay for Inhibitors and Substrates of Cytochrome P450 2C9 (AID 883). Note: % is set by controls: 0 for no effect and ±100 for the full control effect; nearly all actives have a fitted effect of over 60% in size. In a few lines:
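Human CYP2C9 (10nM) with Luciferin-H at 100uM (its KM) in 25mM KPO4; compound preincubated 10 min at 37C, then NADPH regeneration for 60 min at 37C. Luciferin read by luminescence after detection reagent; normalized to 57uM sulphaphenazole as full inhibition.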

Assay [11] concerns the target Cytochrome P450 3A4 (Homo sapiens) (UniProt P08684). Nature of the assay: qHTS Assay for Inhibitors and Substrates of Cytochrome P450 3A4 (AID 884). Note: potency is the fitted concentration of half-maximal effect; nearly all actives have a fitted effect of over 50% in size. In a few lines: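 Luminescent readout of luciferin produced by CYP3A4 (20 nM) dealkylation of Luciferin-PPXE, 25 uM (its KM). NADPH-driven reaction ran 60 min at RT after 10 min compound preincubation; data scaled to 57 uM ketoconazole as 100% inhibition.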

Assay [12] addresses Cytochrome P450 2D6 (Homo sapiens) (UniProt P10635). Nature of the assay: qHTS Assay for Inhibitors and Substrates of Cytochrome P450 2D6 (AID 891). Note: potency is the fitted concentration of half-maximal effect; nearly all actives have a fitted effect of over 60% in size. In a few lines: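 Luminescent read-out of luciferin formed by 5 nM human CYP2D6 demethylating 30 uM Luciferin-ME EGE (Km level) over 60 min at room temperature after NADPH regeneration addition. Data normalized to full inhibition by 1.43 uM quinidine.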

Assay [13] deals with Cytochrome P450 2C19 (Homo sapiens) (UniProt P33261). Kind of assay: qHTS Assay for Inhibitors and Substrates of Cytochrome P450 2C19 (AID 899). Note: % is set by controls: 0 for no effect and ±100 for the full control effect; nearly all actives have a fitted effect of over 60% in size. In a few lines: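 5 nM human CYP2C19 with 10uM Luciferin-H EGE (at KM) in 50mM KPO4, compound preincubated 10 min at 37C, then NADPH regeneration for 60 min at 37C. Luciferin read by luminescence after detection reagent; normalized to 57uM ketoconazole as full inhibition.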

The nature of assay [14]: Confirmation and Secondary Assay for Modulators of Hemoglobin Beta Chain Splicing at IVS2 654 locus (AID 910).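 Note: HeLa cells stably carrying EGFP split by mutant beta-globin IVS2-654 intron; % of control where 0% means no effect.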 In a few lines: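 HeLa cells stably expressing EGFP interrupted by β-globin IVS2-654 intron, seeded overnight in Opti-MEM/2% FCS, then treated 2 days at 37 °C. Restored splicing read as total peak GFP intensity per well by laser scanning cytometry (488 nm excitation, 500–520 nm emission); 500 nM antisense PNA as control.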

A short description of assay [15]: Confirmation and Secondary Assay for Modulators of Hemoglobin Beta Chain Splicing at IVS2 705 locus (AID 930).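 Note: HeLa cells stably expressing the EGFP-705 splicing reporter; GFP fluorescence per well restored by corrected splicing of the IVS2-705 intron in EGFP; % of control where 0% means no effect.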 In a few lines:
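HeLa EGFP-705 reporter; 500 cells/well, o/n 37C 5% CO2; cpd 2 d; 488 ex/500-520 em laser scan; total peak GFP intensity/well. Ref: 500 nM […] antisense PNA.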

Assay [16] is described as follows: Confirmatory qHTS for small molecule stabilizers of the endoplasmic reticulum resident proteome: Secreted ER Calcium Modulated Protein (SERCaMP) assay (AID 1508628). Note: nearly all actives have a fitted effect of over 40% in size. Note: potency is the fitted concentration of half-maximal effect. In a few lines: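 Reporter secretion upon ER calcium depletion (100 nM thapsigargin, 4 h, 37C) is measured as medium luminescence with coelenterazine, after 16 h compound pretreatment of SH-SY5Y-GLuc-SERCaMP cells; primary at three concentrations up to 38.3 uM, follow-up at 11 (up to 76.6 uM).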

Assay [17] in a line: Cell Viability qHTS for small molecule stabilizers of the endoplasmic reticulum resident proteome (AID 1508629).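 Note: compound exposure about 46 h in total before the viability read.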 Note: potency is the fitted concentration of half-maximal effect. The conditions noted are these: cell viability counter-screen, 100 nM thapsigargin for final 4 h.
Assay [18] in a line: qHTS Assay for Lipid Storage Modulators (AID 1519; calls by dose curve). The conditions noted are these: Drosophila S3 cells, BODIPY lipid droplet/cell ratio, laser cytometry, cells loaded with oleic acid; for activity change, negative = inhibition: at 57.5 µM (top of the series). In a few lines: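 Cells seeded at 5,000 per well were treated with compounds over a concentration series and loaded with oleic acid (400 uM, as added). Lipid droplet fluorescence (488 nm excitation, 500-530 nm channel) was read by laser-scanning cytometry and normalized to 20 uM Triacsin C.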

For assay [19], the target named is Dual specificity protein kinase CLK4 (Homo sapiens) (UniProt Q9HAZ1). Nature of the assay: qHTS Assay for Inhibitors of CDC-like Kinase 4 (Kinase-Glo Assay) (AID 1770). Note: % is set by controls: 0 for no effect and ±100 for the full control effect; nearly all actives have a fitted effect of over 65% in size. In a few lines:
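Luminescent ATP-depletion read-out (Kinase-Glo) after 4.5 h room-temperature reaction of Clk4 (25 nM final) with RS peptide (100 uM) and ATP (1 uM), pH 7.5 Tris buffer with MgCl2 and DTT.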

Assay [20] shares this target. Nature of the assay: qHTS Assay for Inhibitors of CDC-like Kinase 4 (ADP-Glo Assay) (AID 1771). Note: % is set by controls: 0 for no effect and ±100 for the full control effect; nearly all actives have a fitted effect of over 70% in size. In a few lines: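 Compounds are pin-transferred onto substrate mix (100 uM RS peptide, 1 uM ATP), then 25 nM Clk4 is added. After 1 hr at room temperature, ADP-Glo reagent runs 45 min, detection reagent 30 min, then luminescence is read.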
Assay [21] shares this target. Kind of assay: qHTS Assay for Inhibitors of CDC-like Kinase 4 (ADP-FP Assay) (AID 1795).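 Note: recombinant human CLK4 phosphorylating RS repeat peptide at 1 µM ATP; % is set by controls: 0 for no effect and ±100 for the full control effect; nearly all actives have a fitted effect of over 60% in size.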 In a few lines:
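Kinase activity was measured as ADP production using Transcreener orange tracer (4 nM) and ADP antibody (1 ug/mL) fluorescence polarization, with ADP calculated from a calibration curve. The 1 h reaction contained 6.25 nM Clk4, 1 uM ATP and 100 uM RS peptide at pH 7.5 with Mg2+.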

The target in assay [22] is Ubiquitin carboxyl-terminal hydrolase 1 (Homo sapiens) (UniProt O94782). Nature of the assay: Inhibitors of USP1/UAF1: Pilot qHTS (AID 504865).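 Note: rhodamine fluorescence freed from ubiquitin-rhodamine substrate followed over time; top concentration of the series differs between compounds; % is set by controls: 0 for no effect and ±100 for the full control effect; nearly all actives have a fitted effect of over 35% in size.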 In a few lines:
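Deubiquitinase activity followed as kinetic rhodamine fluorescence release from 150 nM Ub-Rho. 1 nM USP1/UAF1 with compound, after 15 min room-temperature preincubation, in HEPES pH 7.8 buffer containing TCEP, EDTA, BSA and Tween-20.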

The mark [23] stands for this setting: measured here: cell count channel max response.
[24] abbreviates: measured here: lipid channel max response.

Chain of 3',5'-cyclic-AMP phosphodiesterase 4B (Homo sapiens) (Q07343 whole entry, looked up): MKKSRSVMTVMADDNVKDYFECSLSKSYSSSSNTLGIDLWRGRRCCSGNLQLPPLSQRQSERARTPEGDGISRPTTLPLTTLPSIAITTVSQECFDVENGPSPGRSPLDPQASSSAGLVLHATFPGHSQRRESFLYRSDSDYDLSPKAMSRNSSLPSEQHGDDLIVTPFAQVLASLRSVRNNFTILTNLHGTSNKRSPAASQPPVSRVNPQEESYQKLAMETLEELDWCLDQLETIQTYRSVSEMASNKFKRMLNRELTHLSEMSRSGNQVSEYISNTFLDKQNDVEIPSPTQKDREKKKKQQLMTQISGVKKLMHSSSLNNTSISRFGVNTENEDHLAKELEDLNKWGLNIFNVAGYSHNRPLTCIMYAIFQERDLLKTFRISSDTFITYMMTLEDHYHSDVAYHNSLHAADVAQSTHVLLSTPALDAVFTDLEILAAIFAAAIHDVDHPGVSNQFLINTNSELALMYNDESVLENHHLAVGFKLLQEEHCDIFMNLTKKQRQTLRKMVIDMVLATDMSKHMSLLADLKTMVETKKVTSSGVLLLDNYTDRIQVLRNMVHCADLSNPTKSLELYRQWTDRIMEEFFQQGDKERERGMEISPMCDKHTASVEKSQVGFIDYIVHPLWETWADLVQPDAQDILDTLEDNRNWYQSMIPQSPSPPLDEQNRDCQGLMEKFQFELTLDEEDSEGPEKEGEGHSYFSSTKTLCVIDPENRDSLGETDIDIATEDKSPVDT
Chain of Dual specificity protein kinase CLK4 (Homo sapiens) (Q9HAZ1 whole entry, looked up): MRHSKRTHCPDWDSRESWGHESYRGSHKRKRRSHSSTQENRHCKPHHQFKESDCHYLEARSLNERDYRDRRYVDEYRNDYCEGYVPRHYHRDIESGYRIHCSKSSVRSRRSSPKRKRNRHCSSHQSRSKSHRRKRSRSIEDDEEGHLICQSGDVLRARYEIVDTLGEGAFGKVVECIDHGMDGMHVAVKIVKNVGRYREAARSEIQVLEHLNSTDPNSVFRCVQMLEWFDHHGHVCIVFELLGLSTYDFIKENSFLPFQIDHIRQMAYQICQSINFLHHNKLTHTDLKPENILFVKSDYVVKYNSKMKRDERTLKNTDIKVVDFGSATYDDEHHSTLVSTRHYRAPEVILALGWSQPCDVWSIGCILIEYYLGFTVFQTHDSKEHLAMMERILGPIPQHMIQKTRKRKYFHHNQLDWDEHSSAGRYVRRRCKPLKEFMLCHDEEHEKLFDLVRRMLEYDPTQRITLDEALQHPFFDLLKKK
Chain of Glucocorticoid receptor (Homo sapiens) (P04150 whole entry, looked up, the tested form may be a part): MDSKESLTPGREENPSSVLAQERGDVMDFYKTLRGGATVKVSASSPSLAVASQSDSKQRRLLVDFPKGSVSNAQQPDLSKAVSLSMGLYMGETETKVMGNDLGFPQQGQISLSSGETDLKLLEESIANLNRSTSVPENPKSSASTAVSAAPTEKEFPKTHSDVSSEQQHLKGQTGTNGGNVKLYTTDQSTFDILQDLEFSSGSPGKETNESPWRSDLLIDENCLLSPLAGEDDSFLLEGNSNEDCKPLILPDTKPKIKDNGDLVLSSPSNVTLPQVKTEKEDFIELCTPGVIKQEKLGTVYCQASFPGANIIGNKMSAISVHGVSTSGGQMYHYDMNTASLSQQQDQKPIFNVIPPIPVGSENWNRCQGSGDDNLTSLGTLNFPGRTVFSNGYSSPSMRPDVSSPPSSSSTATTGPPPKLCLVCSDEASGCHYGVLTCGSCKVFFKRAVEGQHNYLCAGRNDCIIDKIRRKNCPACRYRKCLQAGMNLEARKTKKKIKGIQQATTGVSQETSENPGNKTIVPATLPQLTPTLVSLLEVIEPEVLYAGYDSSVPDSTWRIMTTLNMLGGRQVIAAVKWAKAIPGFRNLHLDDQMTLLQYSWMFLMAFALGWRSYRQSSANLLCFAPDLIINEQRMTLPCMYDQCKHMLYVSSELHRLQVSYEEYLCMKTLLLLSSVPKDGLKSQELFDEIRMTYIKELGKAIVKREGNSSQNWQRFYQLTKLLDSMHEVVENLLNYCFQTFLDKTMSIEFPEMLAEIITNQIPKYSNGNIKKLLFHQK
Chain of Lysosomal acid glucosylceramidase (Homo sapiens) (P04062 whole entry, looked up): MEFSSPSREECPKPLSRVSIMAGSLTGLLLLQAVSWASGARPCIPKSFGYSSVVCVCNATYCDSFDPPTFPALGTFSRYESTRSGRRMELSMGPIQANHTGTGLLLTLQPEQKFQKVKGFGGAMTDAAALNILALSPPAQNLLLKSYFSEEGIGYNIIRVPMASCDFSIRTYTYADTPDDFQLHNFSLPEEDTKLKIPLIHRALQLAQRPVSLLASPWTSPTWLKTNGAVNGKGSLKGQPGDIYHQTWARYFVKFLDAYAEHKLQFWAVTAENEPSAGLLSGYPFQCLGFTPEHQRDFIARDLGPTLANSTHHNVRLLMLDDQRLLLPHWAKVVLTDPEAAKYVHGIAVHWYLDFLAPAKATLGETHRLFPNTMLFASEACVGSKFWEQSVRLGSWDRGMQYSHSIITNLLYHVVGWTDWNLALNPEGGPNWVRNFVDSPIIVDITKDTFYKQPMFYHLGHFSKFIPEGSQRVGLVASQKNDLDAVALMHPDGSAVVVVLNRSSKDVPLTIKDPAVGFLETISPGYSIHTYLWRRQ
Chain of Cytochrome P450 3A4 (Homo sapiens) (P08684 whole entry, looked up): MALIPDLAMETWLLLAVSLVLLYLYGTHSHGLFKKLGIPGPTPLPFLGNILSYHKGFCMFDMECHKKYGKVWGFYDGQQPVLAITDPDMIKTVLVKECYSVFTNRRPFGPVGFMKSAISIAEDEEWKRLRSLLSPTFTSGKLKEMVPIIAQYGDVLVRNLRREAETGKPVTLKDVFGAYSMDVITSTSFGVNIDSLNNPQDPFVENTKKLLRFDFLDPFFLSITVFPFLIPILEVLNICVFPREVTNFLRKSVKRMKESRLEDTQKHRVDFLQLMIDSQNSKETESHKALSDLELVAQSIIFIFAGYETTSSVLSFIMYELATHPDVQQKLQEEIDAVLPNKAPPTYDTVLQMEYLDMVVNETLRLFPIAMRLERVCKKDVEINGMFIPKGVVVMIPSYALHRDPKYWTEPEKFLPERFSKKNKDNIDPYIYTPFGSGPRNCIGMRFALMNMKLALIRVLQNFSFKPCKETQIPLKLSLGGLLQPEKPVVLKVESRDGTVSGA
Chain of Cytochrome P450 1A2 (Homo sapiens) (P05177 whole entry, looked up): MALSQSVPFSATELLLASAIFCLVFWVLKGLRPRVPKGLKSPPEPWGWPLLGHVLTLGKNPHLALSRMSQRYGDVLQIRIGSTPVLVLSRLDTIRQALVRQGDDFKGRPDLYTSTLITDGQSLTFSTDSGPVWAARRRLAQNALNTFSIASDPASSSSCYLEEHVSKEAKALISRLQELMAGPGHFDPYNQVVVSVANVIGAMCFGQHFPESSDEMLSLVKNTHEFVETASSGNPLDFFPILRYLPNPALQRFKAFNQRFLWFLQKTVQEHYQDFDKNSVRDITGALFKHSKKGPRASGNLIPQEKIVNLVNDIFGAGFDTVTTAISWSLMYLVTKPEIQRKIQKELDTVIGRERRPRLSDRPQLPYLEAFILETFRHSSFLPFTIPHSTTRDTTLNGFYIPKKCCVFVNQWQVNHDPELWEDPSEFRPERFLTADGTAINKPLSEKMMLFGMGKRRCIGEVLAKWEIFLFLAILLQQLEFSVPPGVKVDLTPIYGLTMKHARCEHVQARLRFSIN
Chain of Ubiquitin carboxyl-terminal hydrolase 1 (Homo sapiens) (O94782 whole entry, looked up): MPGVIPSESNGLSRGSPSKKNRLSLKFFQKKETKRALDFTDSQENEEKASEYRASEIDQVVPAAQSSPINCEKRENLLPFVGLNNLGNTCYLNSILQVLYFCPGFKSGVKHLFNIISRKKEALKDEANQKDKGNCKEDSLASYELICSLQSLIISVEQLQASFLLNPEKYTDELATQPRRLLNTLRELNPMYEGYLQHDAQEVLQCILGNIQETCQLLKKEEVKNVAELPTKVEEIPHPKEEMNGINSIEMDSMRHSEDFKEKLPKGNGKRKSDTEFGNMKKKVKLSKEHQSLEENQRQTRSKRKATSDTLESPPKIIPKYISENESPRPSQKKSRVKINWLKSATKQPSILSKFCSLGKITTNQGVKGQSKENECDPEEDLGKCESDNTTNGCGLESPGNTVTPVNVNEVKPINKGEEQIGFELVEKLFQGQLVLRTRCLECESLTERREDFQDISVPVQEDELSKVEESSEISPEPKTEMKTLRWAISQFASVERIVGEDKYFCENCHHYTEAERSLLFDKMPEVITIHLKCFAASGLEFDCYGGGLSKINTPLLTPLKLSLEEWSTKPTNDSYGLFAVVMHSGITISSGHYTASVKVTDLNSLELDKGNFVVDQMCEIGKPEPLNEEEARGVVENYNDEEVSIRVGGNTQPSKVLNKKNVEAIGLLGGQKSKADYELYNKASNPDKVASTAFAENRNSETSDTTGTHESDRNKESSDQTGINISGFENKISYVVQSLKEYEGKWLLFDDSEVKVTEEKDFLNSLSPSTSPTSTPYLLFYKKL
Chain of Cytochrome P450 2D6 (Homo sapiens) (P10635 whole entry, looked up): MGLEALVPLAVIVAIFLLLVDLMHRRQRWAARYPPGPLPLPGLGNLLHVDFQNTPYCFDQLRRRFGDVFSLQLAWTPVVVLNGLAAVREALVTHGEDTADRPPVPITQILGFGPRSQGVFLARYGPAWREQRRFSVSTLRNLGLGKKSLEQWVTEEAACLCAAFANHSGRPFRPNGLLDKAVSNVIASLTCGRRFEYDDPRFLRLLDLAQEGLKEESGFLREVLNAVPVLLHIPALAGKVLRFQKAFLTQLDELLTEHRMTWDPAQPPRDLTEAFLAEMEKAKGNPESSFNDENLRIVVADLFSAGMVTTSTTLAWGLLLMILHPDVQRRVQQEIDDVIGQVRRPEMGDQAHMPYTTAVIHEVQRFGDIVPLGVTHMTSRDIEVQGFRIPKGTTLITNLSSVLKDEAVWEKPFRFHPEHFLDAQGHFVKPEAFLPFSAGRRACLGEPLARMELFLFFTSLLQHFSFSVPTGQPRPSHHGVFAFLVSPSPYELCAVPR

Take `CN1CCN(c2nc(-c3ccc(N(C)C)cc3)nc3ccccc23)CC1`: the Potency was > 11.4 µM (inactive) in assay [1]; 12.6 µM (active) in assay [3]; > 46 µM (inactive) in [6]; > 46 µM (inactive) in assay [7]; 15.8 µM (active) in [11]; 3.16 µM (active) in assay [12]. The results for the activity change, negative = inhibition in assay [2], in assay [4] and in [10] were 5.88% (inactive), -2.47% (inactive) and 9.44% [at 2.29 µM] (inactive), respectively. Further, the activity, negative = inhibition in [5] was 3.05% (inactive). In addition, the call in assay [8], in assay [14] and in assay [15] was inactive. In addition, the Potency entry in assay [9], in assay [13] and in assay [16] was “inactive” each time. Further, the max response in assay [17] is 17.5% (inactive).

`COc1ccc(-c2nc3cnc(N4CCNCC4)nc3n(-c3ccc(OC)cc3)c2=O)cc1`: the Potency in assay [1] is > 11.4 µM (inactive); in assay [6], > 9.22 µM (inactive); in [7], > 46 µM (inactive); in assay [17], 25.1 µM (active). Also, the outcome in assay [8] was inactive. Moreover, the Potency result in assay [9], in assay [19], in [20], in assay [21], in assay [22] and in [16] was “inactive” in each case. In addition, the activity change, negative = inhibition in assay [18] was 1.3% (inactive). For the same compound, the max response was 15% in assay [18] (setting [23]) and 15.1% in [18] (setting [24]).

As to `Cc1noc(C)c1-c1nc(N2CCNCC2)c2ccccc2n1`, the results for the activity change, negative = inhibition in assay [2], in [4] and in [18] were 18.5% (inactive), -3.25% (inactive) and 9.99% (inactive), respectively. Also, the activity, negative = inhibition in assay [5] is 13.9% (inactive). Besides, the Potency in [6] was > 46 µM (inactive); in [7], > 46 µM (inactive); in [16], 14.1 µM (active). Moreover, the compound was classed as inactive in [8], in [14] and in [15]. The Potency entry in assay [9] was “inactive”. The values for the max response in assay [18] (setting [23]) and in assay [18] (setting [24]) were 11.4% and 19.2%, respectively.
